# This is a sample that favours compounds with a hit; in the whole collection about 9.2% have one here.
# Rab9 promoter act – Rab9 promoter activation; Huh7 Rab9 promoter-luciferase reporter, luminescence, 24 h; Potency, µM (series often up to 9.22 µM), for inactives: at the top dose activation, negative = inhibition, most hits filed as activators; hit rate 2.8% among 320,000; note: % of control where 0% means no effect; nearly all actives have a fitted effect of over 60% in size
#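 Quantitative HTS format; Huh7 Rab9-luciferase reporter cells (1500/well) receive compound 2 h post-plating, incubate 24 h at 37 °C, then get luciferase reagent for 10 min before luminescence reading.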
# ELG1 DNA repair – ELG1-dependent DNA repair inhibition. HEK293T ELG1-luciferase reporter, luminescence, 16 h; DNA damage induced by 5-fluorouridine. Potency, µM (titrated, usually from 46.1 µM), inactives show top-dose activity change, negative = inhibition, usual class: inhibitors. hit rate 2.3% among 330,000; note: % is set by controls: 0 for no effect and ±100 for the full control effect; nearly all actives have a fitted effect of over 55% in size
#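 Step one: seed 2,000 cells per well. Step two: pin-transfer compound or DMSO alongside 5-fluorouridine. Step three: incubate 16 hr, 37 °C, 5% CO2. Step four: add ONE-Glo, wait 30 min, read luminescence.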
# FLuc counter – firefly luciferase modulation, counter-screen for miR-21 project. P08659. Potency, µM (top dose mostly 57.5 µM), for the others: top-dose activity change, negative = inhibition, hits mostly inhibitors. hit rate 6.9% among 360,000. purified FLuc, Km substrates, luminescence inhibition;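 note: plate controls were vehicle for no effect and reference inhibitor for full effect; nearly all actives have a fitted effect of over 55% in size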
# Target sequence (P08659 whole entry, looked up): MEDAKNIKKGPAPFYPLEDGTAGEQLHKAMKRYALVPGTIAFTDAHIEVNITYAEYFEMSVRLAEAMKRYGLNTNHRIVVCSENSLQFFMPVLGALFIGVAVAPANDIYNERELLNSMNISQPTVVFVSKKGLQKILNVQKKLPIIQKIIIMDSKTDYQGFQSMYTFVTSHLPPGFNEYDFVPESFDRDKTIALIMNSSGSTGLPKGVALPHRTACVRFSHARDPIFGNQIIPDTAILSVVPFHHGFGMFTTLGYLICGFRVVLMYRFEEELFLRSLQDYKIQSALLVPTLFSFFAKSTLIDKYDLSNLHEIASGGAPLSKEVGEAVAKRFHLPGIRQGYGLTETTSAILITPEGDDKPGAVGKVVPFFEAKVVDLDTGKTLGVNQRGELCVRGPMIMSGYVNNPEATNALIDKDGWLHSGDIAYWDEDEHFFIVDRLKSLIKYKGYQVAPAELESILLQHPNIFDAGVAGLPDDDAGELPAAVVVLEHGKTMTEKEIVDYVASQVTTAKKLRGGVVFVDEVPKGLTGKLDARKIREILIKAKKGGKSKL
#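 Purified P. pyralis luciferase, 10 nM final, with Km-level 10 uM D-luciferin and 10 uM ATP in 50 mM Tris acetate pH 7.5, 10 mM Mg acetate, 0.01% Tween-20, 0.05% BSA; 6-point qHTS titration about 60 µM downward; luminescence read.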
# ELG1 genotoxic – inducers of genotoxicity in HEK293T ELG1-luciferase cells. HEK293T ELG1-luciferase reporter, luminescence, 16 h. Potency, µM (titrated, usually from 46 µM), without a hit: at the highest dose activity change, positive = activation, hits mostly activators. hit rate 1.3% among 330,000. AID 504466; note: % of control where 0% means no effect; nearly all actives have a fitted effect of over 60% in size
#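 After overnight (16 hr) compound treatment at 37 °C, ELG1-luciferase HEK293T cells were lysed with ONE-Glo; luminescence quantified 30 min later at room temperature.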
# NPC1 promoter act – activates the NPC1 promoter; Huh7 NPC1 promoter luciferase reporter, 24 h; Potency, µM (titrated, usually from 9.22 µM), for the others: top-dose activation, actives largely listed as activators; hit rate 2.4% among 320,000; AID 485313; note: % of control where 0% means no effect; nearly all actives have a fitted effect of over 60% in size
#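 Luminescence from an NPC1 promoter-driven luciferase reporter in stably transfected Huh7 cells was measured after 24 h compound treatment at 37 °C, followed by 10 min ambient incubation with luciferase detection reagent.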
# SMN2 splice enh – SMN2 splice variant enhancement; HEK293 SMN2-luciferase splicing reporter, luminescence, 30-36 h; Potency, µM (series often up to 46.1 µM), inactives show top-dose activity change, positive = activation, most hits filed as activators; hit rate 2.8% among 210,000; AID 1458; note: % of control where 0% means no effect; nearly all actives have a fitted effect of over 55% in size
#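 HEK293 cells carry an SMN2 minigene-luciferase reporter in which exon 7 inclusion puts luciferase in frame. Cells were seeded at 2000 cells/well, attached for 10-12 hours, then exposed to compounds for 30-36 hours at 37C before ONE-Glo luminescence.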
# * marks the source's active call; other numbers are inactive results; ? = inconclusive; · = not tested or not shown; [ ] = remark or other dose. Calls come from the whole dose curve; as a rule, active = well fitted curve in the direction sought with a large enough effect; inconclusive = small, poorly fitted or top-dose-only effect, or another doubt; inactive = no such curve, though single readings can be large; an effect the other way counts as inactive or inconclusive. Potency is the fitted concentration of half-maximal effect.
SMILES,Rab9 promoter act,ELG1 DNA repair,FLuc counter,ELG1 genotoxic,NPC1 promoter act,SMN2 splice enh
Cc1ccc(NC(=O)CSc2n[nH]c(-c3ccncc3)n2)c(C)c1,2%,4%,-4%,4%,-2%,·
COc1ccc(-c2cc(=O)c3ccccc3s2)cc1,0.89µM*,?,1.1µM*,2.3µM*,1.4µM*,4µM*
CCCOc1ccc(C(=O)Nc2nonc2-c2ccc(OCC)cc2)cc1,·,·,-9%,·,·,3%
COc1cc(/C=C(/C#N)c2nc3ccccc3c(=O)[nH]2)ccc1O,6%,?,8.5µM*,5%,11%,5%
Cc1ccnc(NC(=O)c2ccc(NC(=O)CC3SC(N4CCCC4)=NC3=O)cc2)c1 (stereo unspecified),22%,3%,-16%,8%,15%,·
CN1CCC[C@@H](CC2c3ccccc3Sc3ccccc32)C1,·,·,·,·,·,4%[20.6 µM]
CCc1cc(=O)oc2c(C)c(OCC(=O)NC3CC(C)(C)NC(C)(C)C3)ccc12,-6%,12%,0%,0%,-9%,·
COc1cccc(CC(=O)Nn2c(C)nc3ccccc3c2=O)c1,0%,?,4%,0%,-5%,4%
CC(=O)Nc1ccc2nc(-c3cccs3)[nH]c2c1,2.5µM*,?,12µM*,?,?,?
O=C(CSc1ccccn1)Nc1ccc2c(c1)oc1ccccc12,29%,?,13µM*,15%,24%,18µM*
Cc1cc(CNC(=O)c2cccnc2Cl)c2ccccc2n1,0%,5.2µM*,-4%,-9%,3%,-60%
COc1cc2cc(CN(Cc3cccnc3)C(=O)Nc3ccccc3)c(=O)[nH]c2cc1OC,-10%,7.3µM*,-15%,-2%,-9%,8%
Cc1ccccc1N(CC(=O)NC1CCCCC1)C(=O)CCCC(=O)Nc1ccccn1,-8%,6%,1%,-1%,-1%,·
Cc1ccc2nc(-c3ccc(SCC(=O)O)nc3)[nH]c2c1,6%,?,5.4µM*,2%,-3%,18%
O=C(N/N=C/c1sc(=O)n(-c2ccccc2)c1Cl)c1ccccc1,1.8µM*,?,6µM*,14%,1.6µM*,7.1µM*
COc1cccc(OCC(=O)O)c1,0%,4%,-4%,1%,-2%,5%
COc1cc(N)ccc1NC(=O)c1cc2ccccc2o1,3.2µM*,?,11µM*,?,4µM*,·
COc1ccc2cc(-c3nc4ccc(C(=O)O)cc4[nH]3)c(=O)oc2c1,·,·,0.12µM*,·,·,·
O=C1NC(=S)N(C(=O)c2ccc(F)cc2)/C1=C/c1ccccc1,0%,-1%,?,3%,1%,-21%
C=CCn1c(=S)[nH]c2ccc(Br)cc2c1=O,-4%,?,2%,-14%,0%,-7%
Cc1ccc(SSc2cc(C)ccc2N)c(N)c1,0.79µM*,?,4.8µM*,15%,1.1µM*,·
COc1ccc(C(=O)Nc2ccc3ccccc3c2)cc1,?,?,0.19µM*,0.46µM*,0.089µM*,·
Clc1cccc(Cl)c1/C=C/c1ccn[nH]1,8%,-9%,17µM*,11%,-21%,·
O=c1[nH]c(-c2ccccn2)nc2sc(-c3ccccc3)cc12,?,?,2.1µM*,7.3µM*,3.5µM*,8.9µM*
Cc1cccc2cn[nH]c12,-5%,14%,0%,7%,-12%,·
SMILES,Rab9 promoter act,ELG1 DNA repair,FLuc counter,ELG1 genotoxic,NPC1 promoter act,SMN2 splice enh
CCS(=O)(=O)N1Cc2ccccc2CC1C(=O)Nc1ccc(F)c(F)c1F (stereo unspecified),17%,22%,?,5%,16%,·
Cn1cc(Cl)c(C(=O)Nc2nc3ccc(Cl)cc3s2)n1,1.4µM*,?,3.4µM*,?,2.8µM*,22µM*
O=C(Nc1ccn(-c2ccccc2)n1)c1ccccc1Br,27%,?,?,?,?,16µM*
CCOc1cc(N2CCOCC2)c(OCC)cc1NC(=O)c1cc(-c2ccco2)nc2ccccc12,-6%,2.6µM*,-8%,-13%,-7%,-22%
O=C(Nc1ccccn1)c1cc2ccccc2o1,0.56µM*,?,0.3µM*,?,?,0.71µM*
O=C(CNC1CCCCC1)Nc1ccc(Cl)cc1,0%,-4%,-3%,2%,1%,·
COc1ccc(CCNC(=O)C(=O)NCC2OCCN2S(=O)(=O)c2ccc(C)cc2)cc1 (stereo unspecified),-4%,-16%,2%,-5%,-5%,·
O=[N+]([O-])c1ccc(/C=N/Nc2ccccn2)cc1,?,?,-18%,9%,?,·
Cc1cc(N2CCN(c3ccccc3F)CC2)nc2cc(O)ccc12,10%,?,15µM*,7%,3%,-15%
Clc1ccc(-c2nsc(N3CCOCC3)n2)c(Cl)c1,1µM*,?,4.3µM*,3.3µM*,0.79µM*,·
O=C(c1ccccc1)c1cc2ccccc2oc1=O,13%,?,-12%,10%,16%,·
Cn1c(=O)c2[nH]c(-c3ccccc3O)nc2n(C)c1=O,-5%,0%,-17%,-6%,25%,-2%
COc1ccc(OCC(=O)Nc2ccc(NC(=O)c3cccs3)cc2)cc1,3%,?,4%,12%,1%,·
CC(NC(=O)c1cc(-c2ccc3c(c2)OCO3)nc2ccccc12)C(C)(C)C (stereo unspecified),-3%,-2%,-14%,0%,0%,6%
O=C(CSc1nnc(-c2ccncc2)n1Cc1ccco1)OC1CCCCC1,3%,4%,4%,-6%,-3%,24%

# Screening results from PubChem BioAssay.
